Test results: paper PMC5540273 (PLoS ONE, 2017)

Legend:
Settings in all cases: concentration: 1 μM, replicates: in singlicate; n = 1
[1] = test system: T1, ERK4
T1 construct: gene MAPK4

[2] = test system: T2, ERK5
T2 construct: gene MAPK7

[3] = test system: T3, ERK8
T3 construct: gene MAPK15

[4] = test system: ERN1
[5] = test system: T4, FAK
T4 construct: gene PTK2

[6] = test system: FER
[7] = test system: FES
[8] = test system: FGFR1
[9] = test system: FGFR2
[10] = test system: FGFR3
[11] = test system: FGFR4
[12] = test system: FGR
[13] = test system: FLT1
[14] = test system: FLT3-autoinhibited
[15] = test system: FLT3
[16] = test system: FLT4
[17] = test system: FRK
[18] = test system: FYN
[19] = test system: GAK
[20] = test system: T5, GCN2(Kin.Dom.2,S808G)
T5 construct: gene EIF2AK4
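Further: KINOMEscan kinase panel screen.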

Structure (SMILES)	%Inh [1]	%Inh [2]	%Inh [3]	%Inh [4]	%Inh [5]	%Inh [6]	%Inh [7]	%Inh [8]	%Inh [9]	%Inh [10]	%Inh [11]	%Inh [12]	%Inh [13]	%Inh [14]	%Inh [15]	%Inh [16]	%Inh [17]	%Inh [18]	%Inh [19]	%Inh [20]
Nc1n[nH]c2nnc(-c3ccccc3)cc12 [SB-517389]	30%	0%	18%	3%	0%	0%	0%	0%	5%	11%	14%	29%	12%	1%	0%	0%	6%	28%	10%	10%
Clc1cccc(-c2nc(Nc3ccncc3)c3ccccc3n2)c1 [GW873004]	0%	0%	23%	0%	11%	16%	16%	37%	11%	0%	0%	55%	34%	0%	17%	52%	29%	0%	3%	0%
COc1ccc(NC(=O)Nc2ccc(C)c(-c3ccc(C(=O)Nc4ccncc4)cc3)c2)cc1 [GSK1398475]	0%	0%	0%	0%	0%	5%	2%	0%	0%	11%	5%	27%	26%	0%	85%	15%	23%	41%	0%	0%
FC(F)(F)c1cc(Nc2nccc(-c3c(-c4ccc(Cl)cc4)nn4ncccc34)n2)ccc1Cl [GW829351]	0%	0%	0%	0%	0%	0%	0%	0%	0%	0%	0%	0%	0%	0%	0%	0%	0%	0%	0%	0%
Fc1ccc(Nc2nccc(-c3c(-c4ccc(Cl)cc4)nn4ncccc34)n2)cc1F [GW829058]	23%	0%	0%	48%	17%	9%	19%	13%	15%	9%	5%	12%	8%	14%	40%	1%	32%	7%	14%	3%
COc1ccc(Nc2nccc(N3CCC(NC(=O)c4cccc(NC(C)=O)c4)C3)n2)cc1 (stereo not drawn) [GSK1379732]	7%	0%	5%	0%	0%	12%	0%	0%	37%	19%	3%	27%	23%	0%	0%	6%	0%	0%	16%	9%
Nc1nccc2scc(-c3ccc4c(c3)CCN4C(=O)Cc3cc(F)ccc3F)c12 [GSK2587663]	0%	0%	14%	2%	0%	26%	18%	0%	1%	9%	7%	40%	37%	0%	0%	0%	11%	12%	0%	13%
Cn1ccc2ncnc(Oc3ccc(NC(=O)Nc4cccnc4)c(Cl)c3)c21	0%	5%	0%	37%	0%	0%	16%	0%	0%	0%	0%	0%	2%	0%	0%	37%	0%	0%	0%	0%
Cl.c1ccc(Cn2ccc3cc(Nc4ncnc5ccccc45)ccc32)cc1 [GW275568]	46%	7%	0%	0%	0%	17%	15%	0%	0%	28%	8%	21%	24%	11%	0%	8%	0%	25%	25%	0%
